# The full ranking holds about 16,000 sequences; the median of “rpm ratio (pull-down/input)” is about 0.5, and the highest 2% start at about 5.5. What follows is part of a selection rich in the highest values, with near analogues and random picks from the rest.
# Target: T1, MBP-FoxP3dN (Mus musculus, UniProt Q99JB6 188-423)
# T1 sequence: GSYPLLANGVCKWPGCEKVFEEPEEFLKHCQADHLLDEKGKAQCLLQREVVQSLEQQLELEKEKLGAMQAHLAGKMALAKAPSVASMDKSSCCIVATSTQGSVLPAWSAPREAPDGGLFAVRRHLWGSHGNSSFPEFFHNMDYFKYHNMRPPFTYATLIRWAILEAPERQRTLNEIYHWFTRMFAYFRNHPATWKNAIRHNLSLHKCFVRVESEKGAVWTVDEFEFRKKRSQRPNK
# Assay: PD-seq (MBP pull-down with sequencing); 20 mM Tris-HCl pH 7.5, 100 mM NaCl, 1.5 mM MgCl2, 0.4 uM protein, 0.1 uM dsDNA library, 30 min, room temperature, amylose pull-down; high values mean tight binding
# Conditions: protein: recombinant; tags: His6-MBP; chain copies: 2; dsDNA, one strand shown
# Summary of the method: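 Binding is given as reads-per-million enrichment, pull-down over input, with replicates pooled. The bait was an N-terminus-lacking mouse FoxP3 or FoxP1 fragment with a His6-MBP tag, expressed in E. coli and used at 0.4 µM with 0.1 µM Klenow-filled degenerate double-stranded DNA library for 30 min at room temperature in Tris pH 7.5 buffer with NaCl and MgCl2. Amylose resin pull-down with three washes was followed by proteinase K release, PCR barcoding and Illumina sequencing.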
row,Sequence,binding signal
1,GATGATTGTTCTCCCAGCTGATGAATTGCAACAATCGAGTAAACAAATTTTCCTAATCTTTCTGTTCAAGCGCCATCTAC,7.74 RPM ratio (pull-down/input)
2,GATGATTGTTCTCCCAGCTGATGAATTTGTGTGCTCGAGTAAACAAATTTTCCTAATCTTTCTGTTCAAGCGCCATCTAC,5.67 RPM ratio (pull-down/input)
3,GATGATTGTTCTCCCAGCTGATGAATTCCGCAATTCGAGTAAACAAATTTTCCTAATCTTTCTGTTCAAGCGCCATCTAC,4.91 RPM ratio (pull-down/input)
4,GATGATTGTTCTCCCAGCTGATGAATTGTATCTCTCGAGTAAACAAATTTTCCTAATCTTTCTGTTCAAGCGCCATCTAC,1.51 RPM ratio (pull-down/input)
5,GATGATTGTTCTCCCAGCTGATGAATTAGGAGGGTCGAGTAAACAAATTTTCCTAATCTTTCTGTTCAAGCGCCATCTAC,0.318 RPM ratio (pull-down/input)
6,GATGATTGTTCTCCCAGCTGATGAATTCATGAAATCGAGTAAACAAATTTTCCTAATCTTTCTGTTCAAGCGCCATCTAC,0.289 RPM ratio (pull-down/input)
7,GATGATTGTTCTCCCAGCTGATGAATTACACCTCTCGAGTAAACAAATTTTCCTAATCTTTCTGTTCAAGCGCCATCTAC,0.705 RPM ratio (pull-down/input)
8,GATGATTGTTCTCCCAGCTGATGAATTGTGACAGTCGAGTAAACAAATTTTCCTAATCTTTCTGTTCAAGCGCCATCTAC,0.817 RPM ratio (pull-down/input)
9,GATGATTGTTCTCCCAGCTGATGAATTTTTAGCATCGAGTAAACAAATTTTCCTAATCTTTCTGTTCAAGCGCCATCTAC,0.918 RPM ratio (pull-down/input)
10,GATGATTGTTCTCCCAGCTGATGAATTGTACCCATCGAGTAAACAAATTTTCCTAATCTTTCTGTTCAAGCGCCATCTAC,0.472 RPM ratio (pull-down/input)
11,GATGATTGTTCTCCCAGCTGATGAATTTGCCCTGTCGAGTAAACAAATTTTCCTAATCTTTCTGTTCAAGCGCCATCTAC,0.487 RPM ratio (pull-down/input)
12,GATGATTGTTCTCCCAGCTGATGAATTAACTGTTTCGAGTAAACAAATTTTCCTAATCTTTCTGTTCAAGCGCCATCTAC,0.641 RPM ratio (pull-down/input)
13,GATGATTGTTCTCCCAGCTGATGAATTATGCCTCTCGAGTAAACAAATTTTCCTAATCTTTCTGTTCAAGCGCCATCTAC,6.22 RPM ratio (pull-down/input)
14,GATGATTGTTCTCCCAGCTGATGAATTCGTTGTGTCGAGTAAACAAATTTTCCTAATCTTTCTGTTCAAGCGCCATCTAC,5.69 RPM ratio (pull-down/input)
15,GATGATTGTTCTCCCAGCTGATGAATTGGTAGCTTCGAGTAAACAAATTTTCCTAATCTTTCTGTTCAAGCGCCATCTAC,0.798 RPM ratio (pull-down/input)
16,GATGATTGTTCTCCCAGCTGATGAATTTGGTCCGTCGAGTAAACAAATTTTCCTAATCTTTCTGTTCAAGCGCCATCTAC,0.363 RPM ratio (pull-down/input)
17,GATGATTGTTCTCCCAGCTGATGAATTTATTCTATCGAGTAAACAAATTTTCCTAATCTTTCTGTTCAAGCGCCATCTAC,0.549 RPM ratio (pull-down/input)
18,GATGATTGTTCTCCCAGCTGATGAATTCGAACTTTCGAGTAAACAAATTTTCCTAATCTTTCTGTTCAAGCGCCATCTAC,0.271 RPM ratio (pull-down/input)
19,GATGATTGTTCTCCCAGCTGATGAATTTACGCACTCGAGTAAACAAATTTTCCTAATCTTTCTGTTCAAGCGCCATCTAC,0.784 RPM ratio (pull-down/input)
20,GATGATTGTTCTCCCAGCTGATGAATTGTGGTTTTCGAGTAAACAAATTTTCCTAATCTTTCTGTTCAAGCGCCATCTAC,2.03 RPM ratio (pull-down/input)
21,GATGATTGTTCTCCCAGCTGATGAATTGACTCCCTCGAGTAAACAAATTTTCCTAATCTTTCTGTTCAAGCGCCATCTAC,0.386 RPM ratio (pull-down/input)

row,Sequence,binding signal
1,GATGATTGTTCTCCCAGCTGATGAATTTTCCCATTCGAGTAAACAAATTTTCCTAATCTTTCTGTTCAAGCGCCATCTAC,0.252 RPM ratio (pull-down/input)
2,GATGATTGTTCTCCCAGCTGATGAATTAGGTCCTTCGAGTAAACAAATTTTCCTAATCTTTCTGTTCAAGCGCCATCTAC,0.354 RPM ratio (pull-down/input)
3,GATGATTGTTCTCCCAGCTGATGAATTCCATTCGTCGAGTAAACAAATTTTCCTAATCTTTCTGTTCAAGCGCCATCTAC,0.494 RPM ratio (pull-down/input)
4,GATGATTGTTCTCCCAGCTGATGAATTCTGCATTTCGAGTAAACAAATTTTCCTAATCTTTCTGTTCAAGCGCCATCTAC,6.51 RPM ratio (pull-down/input)
5,GATGATTGTTCTCCCAGCTGATGAATTTATCGAATCGAGTAAACAAATTTTCCTAATCTTTCTGTTCAAGCGCCATCTAC,0.374 RPM ratio (pull-down/input)
6,GATGATTGTTCTCCCAGCTGATGAATTTGATTGATCGAGTAAACAAATTTTCCTAATCTTTCTGTTCAAGCGCCATCTAC,2.23 RPM ratio (pull-down/input)
7,GATGATTGTTCTCCCAGCTGATGAATTGCGTAATTCGAGTAAACAAATTTTCCTAATCTTTCTGTTCAAGCGCCATCTAC,1.58 RPM ratio (pull-down/input)
8,GATGATTGTTCTCCCAGCTGATGAATTGTTAGTGTCGAGTAAACAAATTTTCCTAATCTTTCTGTTCAAGCGCCATCTAC,4.19 RPM ratio (pull-down/input)
9,GATGATTGTTCTCCCAGCTGATGAATTCAATTGCTCGAGTAAACAAATTTTCCTAATCTTTCTGTTCAAGCGCCATCTAC,2.31 RPM ratio (pull-down/input)
10,GATGATTGTTCTCCCAGCTGATGAATTATGTATATCGAGTAAACAAATTTTCCTAATCTTTCTGTTCAAGCGCCATCTAC,5.96 RPM ratio (pull-down/input)
11,GATGATTGTTCTCCCAGCTGATGAATTAGCCGGCTCGAGTAAACAAATTTTCCTAATCTTTCTGTTCAAGCGCCATCTAC,0.203 RPM ratio (pull-down/input)
12,GATGATTGTTCTCCCAGCTGATGAATTAAGTAATTCGAGTAAACAAATTTTCCTAATCTTTCTGTTCAAGCGCCATCTAC,1.05 RPM ratio (pull-down/input)
13,GATGATTGTTCTCCCAGCTGATGAATTACTGAATTCGAGTAAACAAATTTTCCTAATCTTTCTGTTCAAGCGCCATCTAC,0.586 RPM ratio (pull-down/input)
14,GATGATTGTTCTCCCAGCTGATGAATTTATTTTGTCGAGTAAACAAATTTTCCTAATCTTTCTGTTCAAGCGCCATCTAC,5.94 RPM ratio (pull-down/input)
15,GATGATTGTTCTCCCAGCTGATGAATTCAACACCTCGAGTAAACAAATTTTCCTAATCTTTCTGTTCAAGCGCCATCTAC,0.553 RPM ratio (pull-down/input)
16,GATGATTGTTCTCCCAGCTGATGAATTTTTTATGTCGAGTAAACAAATTTTCCTAATCTTTCTGTTCAAGCGCCATCTAC,0.31 RPM ratio (pull-down/input)
17,GATGATTGTTCTCCCAGCTGATGAATTATTTATGTCGAGTAAACAAATTTTCCTAATCTTTCTGTTCAAGCGCCATCTAC,2.12 RPM ratio (pull-down/input)
18,GATGATTGTTCTCCCAGCTGATGAATTGTGTTCATCGAGTAAACAAATTTTCCTAATCTTTCTGTTCAAGCGCCATCTAC,1.77 RPM ratio (pull-down/input)
19,GATGATTGTTCTCCCAGCTGATGAATTGGGCATTTCGAGTAAACAAATTTTCCTAATCTTTCTGTTCAAGCGCCATCTAC,5.5 RPM ratio (pull-down/input)
20,GATGATTGTTCTCCCAGCTGATGAATTAAGCATTTCGAGTAAACAAATTTTCCTAATCTTTCTGTTCAAGCGCCATCTAC,6.1 RPM ratio (pull-down/input)
21,GATGATTGTTCTCCCAGCTGATGAATTCAGTATATCGAGTAAACAAATTTTCCTAATCTTTCTGTTCAAGCGCCATCTAC,2.12 RPM ratio (pull-down/input)

row,Sequence,binding signal
1,GATGATTGTTCTCCCAGCTGATGAATTTCTTTGCTCGAGTAAACAAATTTTCCTAATCTTTCTGTTCAAGCGCCATCTAC,1.5 RPM ratio (pull-down/input)
2,GATGATTGTTCTCCCAGCTGATGAATTTATGCAATCGAGTAAACAAATTTTCCTAATCTTTCTGTTCAAGCGCCATCTAC,4.25 RPM ratio (pull-down/input)
3,GATGATTGTTCTCCCAGCTGATGAATTGGATTTATCGAGTAAACAAATTTTCCTAATCTTTCTGTTCAAGCGCCATCTAC,1.47 RPM ratio (pull-down/input)
4,GATGATTGTTCTCCCAGCTGATGAATTATTATGTTCGAGTAAACAAATTTTCCTAATCTTTCTGTTCAAGCGCCATCTAC,1.3 RPM ratio (pull-down/input)
5,GATGATTGTTCTCCCAGCTGATGAATTGTTTACGTCGAGTAAACAAATTTTCCTAATCTTTCTGTTCAAGCGCCATCTAC,7.65 RPM ratio (pull-down/input)
6,GATGATTGTTCTCCCAGCTGATGAATTGTTTGTCTCGAGTAAACAAATTTTCCTAATCTTTCTGTTCAAGCGCCATCTAC,7.63 RPM ratio (pull-down/input)
7,GATGATTGTTCTCCCAGCTGATGAATTGAAGTCTTCGAGTAAACAAATTTTCCTAATCTTTCTGTTCAAGCGCCATCTAC,0.312 RPM ratio (pull-down/input)
8,GATGATTGTTCTCCCAGCTGATGAATTGTGTTATTCGAGTAAACAAATTTTCCTAATCTTTCTGTTCAAGCGCCATCTAC,7.88 RPM ratio (pull-down/input)
9,GATGATTGTTCTCCCAGCTGATGAATTGTAGCGGTCGAGTAAACAAATTTTCCTAATCTTTCTGTTCAAGCGCCATCTAC,0.618 RPM ratio (pull-down/input)
10,GATGATTGTTCTCCCAGCTGATGAATTAAGTAGCTCGAGTAAACAAATTTTCCTAATCTTTCTGTTCAAGCGCCATCTAC,0.874 RPM ratio (pull-down/input)
11,GATGATTGTTCTCCCAGCTGATGAATTCTGCCACTCGAGTAAACAAATTTTCCTAATCTTTCTGTTCAAGCGCCATCTAC,6.04 RPM ratio (pull-down/input)
12,GATGATTGTTCTCCCAGCTGATGAATTGGACGACTCGAGTAAACAAATTTTCCTAATCTTTCTGTTCAAGCGCCATCTAC,0.259 RPM ratio (pull-down/input)
13,GATGATTGTTCTCCCAGCTGATGAATTATGATGTTCGAGTAAACAAATTTTCCTAATCTTTCTGTTCAAGCGCCATCTAC,3.29 RPM ratio (pull-down/input)
14,GATGATTGTTCTCCCAGCTGATGAATTCTTTGCGTCGAGTAAACAAATTTTCCTAATCTTTCTGTTCAAGCGCCATCTAC,0.489 RPM ratio (pull-down/input)
15,GATGATTGTTCTCCCAGCTGATGAATTCCGCGCATCGAGTAAACAAATTTTCCTAATCTTTCTGTTCAAGCGCCATCTAC,1.39 RPM ratio (pull-down/input)
16,GATGATTGTTCTCCCAGCTGATGAATTTTGTCTCTCGAGTAAACAAATTTTCCTAATCTTTCTGTTCAAGCGCCATCTAC,2.39 RPM ratio (pull-down/input)
17,GATGATTGTTCTCCCAGCTGATGAATTTCTTTTGTCGAGTAAACAAATTTTCCTAATCTTTCTGTTCAAGCGCCATCTAC,1.65 RPM ratio (pull-down/input)
18,GATGATTGTTCTCCCAGCTGATGAATTGCTTGGGTCGAGTAAACAAATTTTCCTAATCTTTCTGTTCAAGCGCCATCTAC,0.775 RPM ratio (pull-down/input)
19,GATGATTGTTCTCCCAGCTGATGAATTCTTCTCATCGAGTAAACAAATTTTCCTAATCTTTCTGTTCAAGCGCCATCTAC,0.242 RPM ratio (pull-down/input)
20,GATGATTGTTCTCCCAGCTGATGAATTCAGCAACTCGAGTAAACAAATTTTCCTAATCTTTCTGTTCAAGCGCCATCTAC,4.78 RPM ratio (pull-down/input)
21,GATGATTGTTCTCCCAGCTGATGAATTCTATTTGTCGAGTAAACAAATTTTCCTAATCTTTCTGTTCAAGCGCCATCTAC,5.87 RPM ratio (pull-down/input)

# — PMC12820563, “FoxP3 forms a head-to-head dimer in vivo and stabilizes its multimerization on adjacent microsatellites”
